Measured values from PubChem BioAssay.
Unmarked numbers belong to inactive results. For some assays here: Measured potencies and affinities stand elsewhere. The source made the active and inactive calls. Unless noted, no rule for the calls is given here.

Legend:
[1] = antimalarial activity against Dd2 strain (AID 2302;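 active = growth inhibition above 50% at the single 2 µM test dose, taken to imply half-maximal potency below 2 µM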;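 also: 0% = DMSO untreated growth and 100% = chloroquine plus artemisinin killed control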); settings: P. falciparum Dd2 in RBCs, LDH growth readout, 72 h; at 2 µM; stronger effect = higher value
[2] = HepG2 cytotoxicity, primary screen, cytotoxicity control for P. falciparum antimalarial project, cell-based, ATP luminescence (AID 2303;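 active = inhibition above 50%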;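 also: 0% = DMSO wells and 100% = digitonin-killed cells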); settings: HepG2 viability, 24-48 h, at 10 µM, stronger effect = higher value
[3] = target: L-lactate dehydrogenase (Plasmodium falciparum (isolate CDC / Honduras)) (UniProt Q27743); test: PfLDH activity inhibition – cell lysate, 3D7 strain, counter-screen for P. falciparum growth inhibition project (AID 2304);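 also: 0% = vehicle and 100% = reference inhibitor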; settings: P. falciparum 3D7 crude extract, LDH APAD/NBT absorbance; at 2 µM; stronger effect = higher value
Sequence of L-lactate dehydrogenase (Plasmodium falciparum (isolate CDC / Honduras)) (Q27743 whole entry, looked up): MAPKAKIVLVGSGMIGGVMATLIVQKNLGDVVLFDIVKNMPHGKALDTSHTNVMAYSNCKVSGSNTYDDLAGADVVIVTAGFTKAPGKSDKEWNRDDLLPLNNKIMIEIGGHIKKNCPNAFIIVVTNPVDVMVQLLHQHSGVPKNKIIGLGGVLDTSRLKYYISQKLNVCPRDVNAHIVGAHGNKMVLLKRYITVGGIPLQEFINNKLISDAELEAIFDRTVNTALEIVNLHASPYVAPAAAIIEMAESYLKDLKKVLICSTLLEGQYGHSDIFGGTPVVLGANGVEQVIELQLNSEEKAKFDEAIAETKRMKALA

[4] = inhibition of 3D7 malaria parasite growth – strain 3D7 (AID 2306);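 also: 0% = DMSO wells and 100% = chloroquine plus artemisinin control wells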; settings: P. falciparum 3D7 erythrocytic growth, LDH absorbance, 72 h; at 2 µM; stronger effect = higher value
[5] = target: Calcium-dependent protein kinase 1 (Plasmodium falciparum (isolate 3D7)) (UniProt P62344); test: PfCDPK1 kinase inhibitors, biochemical, TCAMS library (AID 1159585; cut-off not given, nearly all actives have IC50 up to about 0.98 µM;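 also: inhibitors leave more ATP so luminescence rises with inhibition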); settings: recombinant PfCDPK1, Kinase-Glo ATP depletion luminescence
Sequence of Calcium-dependent protein kinase 1 (Plasmodium falciparum (isolate 3D7)) (P62344 whole entry, looked up): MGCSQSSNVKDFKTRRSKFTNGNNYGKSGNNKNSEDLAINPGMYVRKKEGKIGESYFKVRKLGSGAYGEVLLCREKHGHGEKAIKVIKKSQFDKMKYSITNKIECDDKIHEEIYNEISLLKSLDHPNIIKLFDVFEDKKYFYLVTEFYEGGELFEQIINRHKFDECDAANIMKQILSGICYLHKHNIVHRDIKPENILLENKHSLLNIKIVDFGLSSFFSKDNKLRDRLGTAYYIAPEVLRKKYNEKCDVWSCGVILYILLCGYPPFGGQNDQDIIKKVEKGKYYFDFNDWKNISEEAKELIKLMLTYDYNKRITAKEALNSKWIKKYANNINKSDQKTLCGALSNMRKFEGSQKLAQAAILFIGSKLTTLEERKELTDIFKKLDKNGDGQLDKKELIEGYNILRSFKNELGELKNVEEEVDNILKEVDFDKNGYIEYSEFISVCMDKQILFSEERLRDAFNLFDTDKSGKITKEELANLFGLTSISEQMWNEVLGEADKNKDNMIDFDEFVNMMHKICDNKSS

[6] = target: Plasmodium falciparum protein kinase 6 (PK6, PF3D7_1337100) (UniProt Q8IDW1); test: PfPK6 kinase inhibitors, biochemical, TCAMS library (AID 1159586); settings: recombinant PfPK6, Kinase-Glo ATP depletion luminescence
Sequence of Plasmodium falciparum protein kinase 6 (PK6, PF3D7_1337100) (Q8IDW1 1-305): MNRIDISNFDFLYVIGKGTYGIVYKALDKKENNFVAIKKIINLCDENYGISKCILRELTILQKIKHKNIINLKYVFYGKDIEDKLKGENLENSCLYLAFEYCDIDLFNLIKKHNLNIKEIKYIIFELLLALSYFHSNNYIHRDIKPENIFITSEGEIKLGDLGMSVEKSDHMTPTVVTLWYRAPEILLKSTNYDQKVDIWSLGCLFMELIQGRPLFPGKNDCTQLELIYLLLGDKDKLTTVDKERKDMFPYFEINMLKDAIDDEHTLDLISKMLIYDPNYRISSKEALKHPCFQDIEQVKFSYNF

[7] = target: Protein kinase 7 (PK7), Plasmodium falciparum 3D7 (PF3D7_0213400) (UniProt Q7YTF7); test: inhibition of Plasmodium PK7 catalytic activity – biochemical, TCAMS antimalarial set, Kinase-Glo luminescence (AID 1159587); settings: recombinant PfPK7, Kinase-Glo ATP depletion luminescence
Sequence of Protein kinase 7 (PK7), Plasmodium falciparum 3D7 (PF3D7_0213400) (Q7YTF7 1-343): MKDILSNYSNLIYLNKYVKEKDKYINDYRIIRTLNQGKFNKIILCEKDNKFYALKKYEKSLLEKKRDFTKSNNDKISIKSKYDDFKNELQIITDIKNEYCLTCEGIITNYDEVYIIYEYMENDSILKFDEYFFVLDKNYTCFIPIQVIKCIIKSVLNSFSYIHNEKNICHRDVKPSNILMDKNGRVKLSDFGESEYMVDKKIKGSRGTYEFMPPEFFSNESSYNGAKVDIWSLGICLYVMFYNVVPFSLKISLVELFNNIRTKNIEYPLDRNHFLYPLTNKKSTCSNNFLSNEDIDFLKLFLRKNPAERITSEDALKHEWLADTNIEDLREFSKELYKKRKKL

[8] = target: Calcium-dependent protein kinase 4 (Plasmodium falciparum (isolate 3D7)) (UniProt Q8IBS5); test: PfCDPK4 kinase inhibitors, biochemical, TCAMS library (AID 1159588; cut-off not given, nearly all actives have IC50 up to about 0.91 µM); settings: recombinant PfCDPK4, Kinase-Glo ATP depletion luminescence
Sequence of Calcium-dependent protein kinase 4 (Plasmodium falciparum (isolate 3D7)) (Q8IBS5 whole entry, looked up): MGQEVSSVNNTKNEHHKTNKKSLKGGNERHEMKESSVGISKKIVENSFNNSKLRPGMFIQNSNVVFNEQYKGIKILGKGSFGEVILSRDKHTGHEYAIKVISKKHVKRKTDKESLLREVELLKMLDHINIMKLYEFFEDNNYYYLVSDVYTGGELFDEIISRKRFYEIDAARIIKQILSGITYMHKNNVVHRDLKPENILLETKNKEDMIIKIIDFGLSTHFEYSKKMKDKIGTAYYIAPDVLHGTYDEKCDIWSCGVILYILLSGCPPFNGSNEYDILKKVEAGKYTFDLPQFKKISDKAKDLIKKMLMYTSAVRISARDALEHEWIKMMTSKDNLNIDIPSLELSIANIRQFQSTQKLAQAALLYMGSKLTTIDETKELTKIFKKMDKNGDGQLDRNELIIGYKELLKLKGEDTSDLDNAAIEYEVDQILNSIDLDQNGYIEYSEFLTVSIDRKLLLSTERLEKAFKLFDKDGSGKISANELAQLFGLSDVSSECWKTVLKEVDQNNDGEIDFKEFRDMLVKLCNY

SMILES | growth inhibition [1] | inhibition [2] | inhibition [3] [%] | growth inhibition [4] | outcome [5] | outcome [6] | outcome [7] | outcome [8]
CN1CCN(CCCN(Cc2cccc(-c3cccc(CNC4CCCC4)c3)c2)C(=O)/C=C/c2ccccc2)CC1 | 99% (active) | 84% (active) | -5 | 101% (active) | inactive | inactive | inactive | inactive
CCCNc1nc(NCc2c(C)cccc2C)nc(NC(C)(C)C)n1 | 89% (active) | 15% | 2 | 91% (active) | inactive | inactive | inactive | inactive
COCCCNc1sc(S(=O)(=O)c2ccccc2)nc1S(=O)(=O)c1ccc(Cl)cc1 | 87% (active) | -7% | 4 | 95% (active) | inactive | inactive | inactive | inactive
COc1ccc2nccc([C@@H](O)CN3CCC(NCc4ccc5c(c4)oc(=S)n5C)CC3)c2c1 | 68% (active) | 14% | -6 | 100% (active) | inactive | inactive | inactive | inactive
Nc1nc(N)c2c(ccc3c2ccn3CC2CC2)n1 | 3% | 46% | -4 | 96% (active) | inactive | inactive | inactive | inactive
O=S(=O)(NCCN1CCCC1)c1ccc(-c2cccc(CNCc3ccc(F)cc3)c2)cc1 | 41% | 76% (active) | -2 | 100% (active) | inactive | inactive | inactive | inactive
CNC(=O)C(C)N(c1ccc(Cl)cc1)c1nc(C(C)(C)C)cs1 (stereo not given) | 98% (active) | 0% | 7 | 99% (active) | inactive | inactive | inactive | inactive
CCNc1cc(C(=O)N[C@@H](Cc2cccc(F)c2)[C@H](O)CNC(C)CCCC(C)C)cc(N2CCCCS2(=O)=O)c1 (stereo not given in full) | 97% (active) | -3% | -4 | 98% (active) | inactive | inactive | inactive | inactive
CN(C)CCCNc1nccc(N(C)c2ccc(NC(=O)Nc3cc(C(F)(F)F)ccc3F)cc2)n1 | 25% | 97% (active) | 2 | 93% (active) | inactive | inactive | inactive | inactive
O=S(=O)(Nc1cccc(CCN2CCC(N3CCCCC3)CC2)c1)c1cccc(C(F)(F)F)c1 | 13% | 25% | -1 | 101% (active) | inactive | inactive | inactive | inactive
COc1ccc(CN(C)CCOc2ccc(NC(=O)c3cccc4c(=O)c5cc(SC)ccc5[nH]c34)cc2)cc1OC | 98% (active) | 67% (active) | 1 | 96% (active) | inactive | inactive | inactive | inactive
COc1ccc(CNC2CCN(C)CC2)cc1-c1ccc(S(=O)(=O)NCCc2ccccn2)s1 | 12% | 6% | 3 | 100% (active) | inactive | inactive | inactive | inactive
COc1ccc(Nc2ncc3c(-c4cccc(NC(=O)Cc5cccc(F)c5)c4)c[nH]c3n2)cc1OC | 68% (active) | 24% | 2 | 101% (active) | inactive | inactive | inactive | inactive
CCCCCCCC1CC(CC(=O)Nc2ccnc3ccc(OC)cc23)CN1C(=O)OC(C)(C)C (stereo not given) | 34% | 1% | 3 | 100% (active) | inactive | inactive | inactive | inactive
c1ccc(C2CCC(N3CCC(N4CCCC4)CC3)CC2)cc1 (stereo not given) | 46% | 9% | -2 | 102% (active) | inactive | inactive | inactive | inactive
O=C(Cn1c(CCc2cccc(F)c2F)nc(=O)c2cccnc21)N(Cc1ccc(-c2ccc(C(F)(F)F)cc2)cc1)C1CCN(C2CCSCC2)CC1 | 63% (active) | 49% | 3 | 101% (active) | inactive | inactive | inactive | inactive
O=C(NCC1CCC(C(=O)NCc2cccc(C(F)(F)F)c2)CC1)c1ccc(O)c(-c2ccc(Cl)c(Cl)c2)c1 (stereo not given) | 41% | 5% | 0 | 98% (active) | inactive | inactive | inactive | inactive
CCOc1cc(C(C)C)ccc1N1CCN(CCCCNC(=O)c2ccc(NC(=O)c3ccc(Cl)cc3)cc2)CC1 | 97% (active) | 28% | 4 | 101% (active) | inactive | inactive | inactive | inactive
Cc1cccc2[nH]c(-c3ccc(-c4ccc(NC(=O)C(C)CN(C)C)cc4)s3)nc12 (stereo not given) | 98% (active) | 23% | 0 | 100% (active) | inactive | inactive | inactive | inactive
CN1CCC(c2nc(N)no2)C1 (stereo not given) | 2% | 15% | 0 | 95% (active) | inactive | inactive | inactive | inactive

SMILES | growth inhibition [1] | inhibition [2] | inhibition [3] [%] | growth inhibition [4] | outcome [5] | outcome [6] | outcome [7] | outcome [8]
Oc1ccc(CC2CCCN(c3nc(NCCCOc4ccccc4-c4ccccc4)nc(N4CCNCC4)n3)C2)cc1 (stereo not given) | 77% (active) | 56% (active) | -4 | 95% (active) | inactive | inactive | inactive | inactive
Cc1ccc(NS(=O)(=O)c2ccc(C(C)N3CCC(N4CCCCC4)CC3)cc2)cc1C (stereo not given) | 82% (active) | 66% (active) | -2 | 97% (active) | inactive | inactive | inactive | inactive
c1ccc(CNCc2ccc(-c3cccc(-c4nc5ccccc5[nH]4)c3)cc2)cc1 | 78% (active) | 55% (active) | -2 | 101% (active) | inactive | inactive | inactive | inactive
COc1ccc(CCN(C)CCc2ccc(NC(=O)c3cccc4c(=O)c5ccccc5sc34)cc2)cc1 | 33% | 24% | -2 | 95% (active) | inactive | inactive | inactive | inactive
CC1(C)N=C(N)N=C(N)N1OCCOc1ccc(Cc2ccccc2)cc1 | 26% | 62% (active) | 3 | 94% (active) | inactive | inactive | inactive | inactive
COc1ccc(-c2nc3cccnc3n2CC(=O)Nc2cc(Cl)c(Cl)cc2Cl)c(OC)c1 | 17% | 99% (active) | 1 | 100% (active) | inactive | inactive | inactive | inactive
CCOc1c(CNCCCNc2cc(=O)c3ccccc3[nH]2)cc(Br)cc1OC | 18% | 10% | -9 | 80% (active) | inactive | inactive | inactive | inactive
OC(CNCc1ccccc1OCc1ccccc1)c1cccc(C(F)(F)F)c1 (stereo not given) | 99% (active) | 12% | -2 | 99% (active) | inactive | inactive | inactive | inactive
Cn1nc(-c2ccc(NC(=O)Nc3cc(C(F)(F)F)cc(C(F)(F)F)c3)c(F)c2)c2cnc(NCCN3CCOCC3)nc21 | 37% | 43% | -6 | 94% (active) | inactive | inactive | inactive | inactive
Cc1ccccc1C1CCN(C2CCC(NC(=O)c3cc4cc(Cl)ccc4o3)CC2)CC1 (stereo not given) | 30% | 22% | -2 | 89% (active) | inactive | inactive | inactive | inactive
COc1cccc2c(NCc3ccccc3)nc(NCCCN3CCCCC3C)nc12 (stereo not given) | 2% | 20% | 2 | 90% (active) | inactive | inactive | inactive | inactive
COc1ccccc1C1CCN(C2CCC(NC(=O)c3ccc4nc(-c5ccc(C)cc5)[nH]c4c3)CC2)CC1 (stereo not given) | 100% (active) | 100% (active) | 4 | 101% (active) | inactive | inactive | inactive | inactive
CC(C)C[C@@H](C(=O)Nc1ccc(Cc2ccc(NC(=O)[C@H](CC(C)C)N(C)C(=O)OC(C)(C)C)cc2)cc1)N(C)C(=O)OC(C)(C)C | 57% (active) | 17% | 2 | 92% (active) | inactive | inactive | inactive | inactive
COc1cc2nc(C)nc(Nc3ccc(Oc4ccccc4)cc3)c2cc1OC | 72% (active) | -8% | 6 | 101% (active) | inactive | inactive | inactive | inactive
COc1ccc(-c2cc(-c3nc4ccc(CN)cc4[nH]3)c(=O)n(C)c2)cc1OC | 56% (active) | -12% | 4 | 85% (active) | inactive | inactive | inactive | inactive
COc1ccc2nccc(NN=Cc3ccccc3Cl)c2c1 | 99% (active) | 29% | -4 | 100% (active) | inactive | inactive | inactive | inactive
Cc1ccc2nc(C)cc(NN=CC=Cc3ccccc3)c2c1 | 28% | 0% | 4 | 92% (active) | inactive | inactive | inactive | inactive
CC(=O)Nc1ccc2[nH]cc(C3CCN(CC4CCC(NC(=O)/C=C/c5ccccc5Cl)CC4)CC3)c2n1 (stereo not given) | 79% (active) | 16% | -1 | 101% (active) | inactive | inactive | inactive | inactive
NC1=NC(c2ccccc2)(c2ccccc2)C(=O)N1Cc1ccc(-c2cccnc2)cc1 | 94% (active) | 15% | 5 | 99% (active) | inactive | inactive | inactive | inactive
O=C(Nc1cccc(-c2ccc(-c3nc4ccc(C(F)(F)F)cc4[nH]3)cc2)c1)Nc1ccc(F)c(F)c1F | 99% (active) | 45% | -2 | 102% (active) | inactive | inactive | inactive | inactive
